Source: ChEMBL document CHEMBL2218924, “A broad activity screen in support of a chemogenomic map for kinase signalling research and drug discovery” (Biochem J, 2013)

The compounds below were run against Protein kinase C delta type (Homo sapiens) (UniProt Q05655). Conditions: at 1 µM.
Protein kinase C delta type (Homo sapiens), sequence (Q05655 whole entry, looked up): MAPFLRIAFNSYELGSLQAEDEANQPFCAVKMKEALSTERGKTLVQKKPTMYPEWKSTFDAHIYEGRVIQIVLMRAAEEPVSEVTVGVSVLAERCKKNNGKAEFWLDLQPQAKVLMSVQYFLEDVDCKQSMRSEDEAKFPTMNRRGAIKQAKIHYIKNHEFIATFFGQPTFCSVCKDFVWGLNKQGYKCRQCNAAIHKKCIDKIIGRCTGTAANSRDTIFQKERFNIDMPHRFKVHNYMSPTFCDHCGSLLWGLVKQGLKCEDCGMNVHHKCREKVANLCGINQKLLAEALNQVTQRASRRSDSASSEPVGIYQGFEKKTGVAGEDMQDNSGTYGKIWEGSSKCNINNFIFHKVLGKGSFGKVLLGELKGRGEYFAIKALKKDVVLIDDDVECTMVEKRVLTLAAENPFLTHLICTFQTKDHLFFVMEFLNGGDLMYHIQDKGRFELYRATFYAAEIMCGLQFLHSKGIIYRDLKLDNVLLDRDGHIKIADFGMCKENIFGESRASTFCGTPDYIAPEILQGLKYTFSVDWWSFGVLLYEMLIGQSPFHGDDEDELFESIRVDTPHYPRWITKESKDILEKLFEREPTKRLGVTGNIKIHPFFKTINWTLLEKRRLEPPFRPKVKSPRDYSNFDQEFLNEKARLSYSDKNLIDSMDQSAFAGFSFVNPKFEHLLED
`CCCCc1c(-c2ccc(O)cc2)[nH]c2nccnc12` gave a residual activity of 97%. Compound `O=S(=O)(NCCNC/C=C/c1ccc(Br)cc1)c1cccc2cnccc12` has a residual activity of 54%. In the case of `O=C1Cc2c([nH]c3ccc(Br)cc23)-c2ccccc2N1`, the residual activity was 99%. With `CC(C)c1nn(-c2c(Cl)cccc2Cl)c2nc(Cc3ccc(OCCO)cc3)[nH]c(=O)c12` the residual activity was 103%. With `O=c1cc(N2CCNCC2)oc2c(-c3ccccc3)cccc12` the residual activity was 101%. With `O=c1cc(N2CCOCC2)oc2c1ccc1ccccc12` the residual activity was 100%. For `CCOc1nc(NC(=O)Cc2cc(OC)ccc2OC)cc(N)c1C#N`, the residual activity was 118%. `COc1cc2nccc(Oc3ccc(NC(=O)Nc4cc(C)on4)c(Cl)c3)c2cc1OC` showed a residual activity of 100%. For `Nc1n[nH]c2nc3ccccc3nc12`, the residual activity was 85%. Compound `Nc1nc(Nc2ccc(S(N)(=O)=O)cc2)nn1C(=O)c1c(F)cccc1F` has a residual activity of 70%. In the case of `O=C1C(Cl)=C(N2C(=O)CCC2=O)C(=O)c2ccccc21`, the residual activity was 68%. Work on `O=S(=O)(c1cccc2cnccc12)N1CCCNCC1` yielded a residual activity of 85%. In the case of `O=C1NC(=O)C(c2cn(CCCO)c3ncccc23)=C1c1cnccn1`, the residual activity was 97%. With `CC(C)[C@H](CO)Nc1nc(Nc2cc(N)cc(Cl)c2)c2ncn(C(C)C)c2n1` the residual activity was 93%. `NC(=O)c1ccc(-c2nc(-c3ccc4c(c3)OCCO4)c(-c3ccccn3)[nH]2)cc1` showed a residual activity of 93%. Compound `O=C1NC(=O)C(c2cn(CCCn3ccnc3)c3ccccc23)=C1Nc1ccccc1` has a residual activity of 8%.

Each compound was assayed against Protein kinase C delta type (Homo sapiens) (UniProt Q05655). Conditions: at 10 µM.
`CCCCc1c(-c2ccc(O)cc2)[nH]c2nccnc12` showed a residual activity of 100%. Work on `O=S(=O)(NCCNC/C=C/c1ccc(Br)cc1)c1cccc2cnccc12` yielded a residual activity of 11%. `O=C1Cc2c([nH]c3ccc(Br)cc23)-c2ccccc2N1` was tested, and the residual activity was 93%. `CC(C)c1nn(-c2c(Cl)cccc2Cl)c2nc(Cc3ccc(OCCO)cc3)[nH]c(=O)c12` showed a residual activity of 105%. In the case of `O=c1cc(N2CCNCC2)oc2c(-c3ccccc3)cccc12`, the residual activity was 102%. `O=c1cc(N2CCOCC2)oc2c1ccc1ccccc12` was tested, and the residual activity was 98%. `COc1cc2nccc(Oc3ccc(NC(=O)Nc4cc(C)on4)c(Cl)c3)c2cc1OC` gave a residual activity of 106%. For `O=C(Nc1nc2ccccc2n1CCN1CCOCC1)c1cccc([N+](=O)[O-])c1`, the residual activity was 103%. For `Nc1n[nH]c2nc3ccccc3nc12`, the residual activity was 68%. `Nc1nc(Nc2ccc(S(N)(=O)=O)cc2)nn1C(=O)c1c(F)cccc1F` was tested, and the residual activity was 23%. `O=C1C(Cl)=C(N2C(=O)CCC2=O)C(=O)c2ccccc21` was tested, and the residual activity was 60%. Work on `O=S(=O)(c1cccc2cnccc12)N1CCCNCC1` yielded a residual activity of 32%. Work on `O=C1NC(=O)C(c2cn(CCCO)c3ncccc23)=C1c1cnccn1` yielded a residual activity of 91%. `CC(C)[C@H](CO)Nc1nc(Nc2cc(N)cc(Cl)c2)c2ncn(C(C)C)c2n1` gave a residual activity of 72%. In the case of `NC(=O)c1ccc(-c2nc(-c3ccc4c(c3)OCCO4)c(-c3ccccn3)[nH]2)cc1`, the residual activity was 100%. `O=C1NC(=O)C(c2cn(CCCn3ccnc3)c3ccccc23)=C1Nc1ccccc1` showed a residual activity of 2%. In the case of `Fc1ccc(-c2nc3n(c2-c2ccncc2)CCS3)cc1`, the residual activity was 85%.
